ChEMBL document CHEMBL3988442, “University of Dundee, Small-Polar-MMV Screening Library” (2021)

molecular target: AMP-activated protein kinase, AMPK (Homo sapiens) (UniProt P54646+O43741+P54619+Q9UGJ0+Q9Y478+Q13131+Q9UGI9); assay: AMP-dependent Kinase enzyme assay. An in vitro enzyme assay that detects ADP turnover that is directly proportional to AMPK activity. This uses naive AMPK that is activated during the assay with MK-8722; format: functional; parameters: scale not given: direction of the effect not stated beside the values; conditions: 30 µM

Row | SMILES | Percent Effect
1 | CN1CCN(C2CCN(Cc3cn4ccccc4n3)CC2)C1=O | 41.9%
2 | CN1CCOC(CNC(=O)CCCc2ccccc2)C1 (stereo not drawn) | -9.04%
3 | FC(F)(F)c1cccc(OC2CCN(Cc3ccccn3)CC2)c1 | 2.09%
4 | CCNC(=O)c1ccc(NC2CCOC3(CCCCC3)C2)nn1 (stereo not drawn) | 3.88%
5 | OC[C@@H]1CCCN1Cc1cn(C2CCN(C3CCCC3)CC2)nn1 | -1.95%
6 | CC(OCC1CC1)C(=O)Nc1cccc(C(=O)Nc2ccncc2)c1 (stereo not drawn) | 17.8%
7 | NCC1Cc2cccc(-c3ccc(O)c(F)c3)c2O1 (stereo not drawn) | 89.9%
8 | CC(C)c1nc(CN(C)S(=O)(=O)c2cccs2)cs1 | 4.38%
9 | CCOCCNCc1cc(O)c2cc(C)ccc2n1 | -3.23%
10 | Cc1ccc(CNC(=O)NCc2ccco2)s1 | 2.27%
11 | CN1CCCC1CCNC(=O)c1ccccc1-n1cc(CN)cn1 (stereo not drawn) | 11.2%
12 | Cc1nc(O)cc(CN2C[C@H](NC(=O)C3CCCC3)[C@@H](C3CC3)C2)n1 | -1.66%
13 | NC(=O)C1CCN(C(=O)CCSCc2ccccc2)CC1 | 8.64%
14 | COC(=O)CC1CN(Cc2ccn(-c3ccc(F)cc3)n2)CCO1 (stereo not drawn) | -6.96%
15 | CCC(NC(=O)c1cnc(N(C)C)nc1C)c1ccncc1 (stereo not drawn) | 0.963%
16 | Cc1ccc(OCc2occc2C(=O)O)cc1 | 12.4%
17 | O=C1CCCCCN1Cc1cccc(OC(F)F)c1 | 3.82%
18 | CN1C[C@]2(CC[C@@H](C(=O)N3CCOCC3)CC2)Oc2ccccc2C1=O | 11.1%
